EPAC2 agonist = activates human EPAC2 exchange factor | Q8WZA2 | Potency, µM (doses to about 154 µM), without a hit: at the highest dose activation, usual class: activators | EPAC2 activation, biochemical qHTS; response scale: 100% = 6.5 mM cAMP response | 360,000 compounds, 0.079% hits; note: nearly all actives have a fitted effect of over 50% in size
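In this primary screen, activation is scored as increased exchange of BODIPY-GDP from Rap1B by 100 nM EPAC2, with 50 uM GDP as competitor. Signal is normalized to the 6.5 mM cAMP agonist control.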
Rango dissoc inh = prevents RanGTP from dissociating the Rango-importin beta complex | 340,000 compounds, 0.071% hits | Biochemical FRET Rango-importin beta, RanGTP-induced dissociation | Potency, µM (highest dose often 46.1 µM), without a hit: at the highest dose activity change, negative = inhibition; calls by dose curve; note: % of control where 0% means no effect; nearly all actives have a fitted effect of over 45% in size
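FRET read at 45 min, room temperature: inhibitors block the CFP/YFP signal rise when RanGTP (0.6 uM Ran, 2 mM GTP, 0.2 uM RCC1) frees Rango (0.1 uM) from importin beta (0.25 uM). Pre-read after 5 min compound exposure flags interference.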
EPAC2 antag = antagonists of human EPAC2 | Q8WZA2 | EPAC2 GEF exchange of Rap1B-BODIPY-GDP, fluorescence | Potency, µM (series often up to 114 µM), inactives show at the highest dose activity, negative = inhibition, actives largely listed as inhibitors | 360,000 compounds, 0.18% hits | AID 720708; note: % is set by controls: 0 for no effect and ±100 for the full control effect; nearly all actives have a fitted effect of over 45% in size
Rango-impB inh = prevents formation of the Rango-importin beta complex. Potency, µM (doses to about 92.2 µM), without a hit: at the top dose inhibition of complex formation. 340,000 compounds, 0.031% hits. Rango CFP/YFP FRET sensor + importin beta, 45 min. Q14974; calls by dose curve;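 note: 0% = DMSO wells and 100% = buffer wells lacking importin beta; nearly all actives have a fitted effect of over 15% in size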
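Inhibition scored from the CFP 486 nm/YFP 530 nm FRET ratio 45 min after adding 0.125 microM importin beta to 50 nM Rango biosensor preincubated 5 min with compound (room temperature, PBS with DTT, Tween-20, BSA). No-importin wells as positive control.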
EPAC1 ag = activates human EPAC1 exchange factor | O95398 | 360,000 compounds, 0.073% hits | Potency, µM (top dose mostly 154 µM), for the others: at the top dose activation, most hits filed as activators | AID 720707 | EPAC1 agonist qHTS, biochemical assay; response scale: 100% = response to 6.5 mM cAMP; note: nearly all actives have a fitted effect of over 60% in size
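Compounds were pinned as a concentration titration into mixtures of EPAC1 (100 nM), BODIPY-GDP-loaded Rap1B (250 nM) and GDP (50 uM). After 5 min at room temperature, fluorescence was followed for 30 min; activity was scaled to 6.5 mM cAMP.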
EPAC1 antag = antagonists of human EPAC1; O95398; EPAC1 GEF assay, Rap1b-BODIPY-GDP exchange fluorescence; Potency, µM (highest dose often 115 µM), without a hit: at the highest dose activity change, negative = inhibition, actives largely listed as inhibitors; 360,000 compounds, 0.14% hits; AID 720709;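 note: plate controls were vehicle for no effect and positive control for full effect; nearly all actives have a fitted effect of over 50% in size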
Numbers without * were called inactive; [ ] = dose if it differs, or a comment. Hits are enriched below; roughly 0.48% of the tested compounds scored in any of these assays. Unless noted, calls come from the whole dose curve; as a rule, active = well fitted curve in the direction sought with a large enough effect; inconclusive = small, poorly fitted or top-dose-only effect, or another doubt; inactive = no such curve, though single readings can be large; an effect the other way counts as inactive or inconclusive. Potency is the fitted concentration of half-maximal effect.

What do the screens show for `Cc1nn(CCc2nn[nH]n2)c2nc(-c3ccc(Br)cc3)cc(C(F)(F)F)c12`?
EPAC2 agonist: -19.7%; Rango dissoc inh: 0.2%; EPAC2 antag: 31.6µM*; Rango-impB inh: -3.0%; EPAC1 ag: -14.5%; EPAC1 antag: -28.0%

How did Nc1cccc2c1C(=O)N(CCOc1ccc(F)cc1)C2=O do in these assays?
EPAC2 agonist: 5.0%; Rango dissoc inh: inconclusive; EPAC2 antag: 0.3%; Rango-impB inh: inconclusive; EPAC1 ag: 4.1%; EPAC1 antag: -0.9%

What do the screens show for `Nc1sccc1C(=O)N1CCN(c2ccccc2)CC1`?
EPAC2 agonist: 4.7%; EPAC2 antag: 10.8%; EPAC1 ag: 7.7%; EPAC1 antag: 0.2%

Results for Oc1ccc(Br)cc1C=Nc1cccn2cc(-c3ccccc3)nc12 ?
EPAC2 agonist: -16.9%; Rango dissoc inh: -26.4%; EPAC2 antag: 79.4µM*; Rango-impB inh: inconclusive; EPAC1 ag: 2.5%; EPAC1 antag: 0.1%

How did Cc1cccc(NC(=O)/C=C/c2ccc([N+](=O)[O-])s2)c1 do in these assays?
EPAC2 agonist: 5.5%; Rango dissoc inh: 2.06µM*[inhibitor]; EPAC2 antag: 1.5%; Rango-impB inh: inconclusive; EPAC1 ag: 6.6%; EPAC1 antag: 4.9%

Results for COC(=O)C1=NN(c2cccc3ccccc23)C2C(=O)N(c3ccccc3OC)C(=O)C12 (stereo unspecified) ?
EPAC2 agonist: 12.3%; Rango dissoc inh: 11.6µM*; EPAC2 antag: -2.4%; Rango-impB inh: inconclusive; EPAC1 ag: 7.0%; EPAC1 antag: -24.2%

How did CC1=C(C(=O)OCc2ccc3c(c2)OCO3)C(c2ccccc2)NC(=O)N1 (stereo unspecified) do in these assays?
EPAC2 agonist: 100µM*; Rango dissoc inh: 0.2%; EPAC2 antag: -7.0%; Rango-impB inh: -1.9%; EPAC1 ag: 7.1%; EPAC1 antag: 2.2%

How did COC(CNC(=O)c1ccc2c3c(onc13)-c1ccccc1C2=O)OC do in these assays?
EPAC2 agonist: 50.1µM*; Rango dissoc inh: -9.5%; EPAC2 antag: inconclusive; Rango-impB inh: 7.5%; EPAC1 ag: 56.2µM*; EPAC1 antag: inconclusive

What do the screens show for `CC(C)(C)c1cc(-c2csc(Nc3ccccc3)[n+]2Cc2ccc(C(=O)O)cc2)cc(C(C)(C)C)c1O`?
EPAC2 agonist: -9.5%; Rango dissoc inh: 9.7%; EPAC2 antag: -22.8%; Rango-impB inh: -2.6%; EPAC1 ag: -0.9%; EPAC1 antag: 79.4µM*

What do the screens show for `CC(=O)N1C=CN(C(C)=O)C(c2cn(C)c3ccccc23)C1c1cn(C)c2ccccc12` (stereo unspecified)?
EPAC2 agonist: 9.5%; Rango dissoc inh: 16.4%; EPAC2 antag: 56.2µM*; Rango-impB inh: 2.0%; EPAC1 ag: 17.7%; EPAC1 antag: -6.7%

Results for COc1ccc(NC(=O)c2cccc3ccccc23)cc1 ?
EPAC2 agonist: -4.4%; Rango dissoc inh: 14.4%; EPAC2 antag: 14.1%; Rango-impB inh: 1.3%; EPAC1 ag: -5.4%; EPAC1 antag: 14.0%

How did O=C(O)C1Nc2c(Cl)cc(Cl)cc2C2C=CCC12 (stereo unspecified) do in these assays?
EPAC2 agonist: 0.6%; Rango dissoc inh: -10.9%; EPAC2 antag: -2.2%; Rango-impB inh: inconclusive; EPAC1 ag: 4.7%; EPAC1 antag: 17.8µM*

Results for NC(=O)CCC1NC(=S)N(Cc2ccccc2)C1=O (stereo unspecified) ?
EPAC2 agonist: 5.7%; Rango dissoc inh: -13.2%; EPAC2 antag: 1.1%; Rango-impB inh: -3.7%; EPAC1 ag: 4.0%; EPAC1 antag: -2.4%

What do the screens show for `Cc1ccc(NC(=O)/C=C/c2ccc([N+](=O)[O-])s2)c(C)c1`?
EPAC2 agonist: 5.0%; Rango dissoc inh: inconclusive; EPAC2 antag: 13.1%; Rango-impB inh: inconclusive; EPAC1 ag: -9.6%; EPAC1 antag: -3.9%

Results for CCOC(=O)c1ccc(NC(=O)CN2C(=O)CN(C(C)=O)C2=S)cc1 ?
EPAC2 agonist: 2.7%; Rango dissoc inh: 0.3%; EPAC2 antag: -6.5%; Rango-impB inh: -0.6%; EPAC1 ag: 4.3%; EPAC1 antag: -4.5%

What do the screens show for `CN(C)c1ccc(/C=C(/C#N)C(=O)Nc2nc3c(s2)CCN(Cc2ccccc2)C3)cc1`?
EPAC2 agonist: 100µM*; Rango dissoc inh: inconclusive; EPAC2 antag: 89.0%; Rango-impB inh: inconclusive; EPAC1 ag: 18.5%; EPAC1 antag: 3.4%

Results for Cc1ccc2nc(SCC(=O)Nc3cccc([N+](=O)[O-])c3)[nH]c2c1 ?
EPAC2 agonist: 12.6%; Rango dissoc inh: inconclusive; EPAC2 antag: -8.0%; Rango-impB inh: -0.8%; EPAC1 ag: 21.2%; EPAC1 antag: -16.1%

What do the screens show for `Cn1cc([C@]2(O)C(=O)Nc3c(F)cccc32)c2ccccc21`?
EPAC2 agonist: 2.0%; EPAC2 antag: inconclusive; EPAC1 ag: -9.3%; EPAC1 antag: 23.4%

Results for Cc1ccc(OCC(=O)NNC(=O)C2CCN(c3nc(C)cc(C)n3)CC2)cc1 ?
EPAC2 agonist: -3.1%; Rango dissoc inh: 2.3%; EPAC2 antag: 9.9%; Rango-impB inh: 5.2%; EPAC1 ag: 3.9%; EPAC1 antag: 11.8%

What do the screens show for `COc1ccc2c(c1)C(=O)O[C@@H](c1ccccc1)C[C@@H](O)C(=O)CC2`?
EPAC2 agonist: 4.4%; EPAC2 antag: 2.4%; EPAC1 ag: -3.4%; EPAC1 antag: -16.9%

Results for CCOc1cc(/C=C(\C#N)C(=O)Nc2cccc(C(=O)O)c2)cc(Br)c1OC(=O)c1ccc(OC)cc1 ?
EPAC2 agonist: -2.0%; Rango dissoc inh: inconclusive; EPAC2 antag: 50.1µM*; Rango-impB inh: inconclusive; EPAC1 ag: 9.3%; EPAC1 antag: inconclusive

Results for COC(=O)c1ccccc1C(=O)c1cccc2ccccc12 ?
EPAC2 agonist: 14.0%; Rango dissoc inh: 9.4%; EPAC2 antag: 44.7µM*; Rango-impB inh: -3.9%; EPAC1 ag: 6.7%; EPAC1 antag: -17.3%

What do the screens show for `N#C/C(=C\c1ccc(Sc2nc3ccccc3[nH]2)o1)c1ccccc1`?
EPAC2 agonist: 7.1%; Rango dissoc inh: 0.8%; EPAC2 antag: 0.7%; Rango-impB inh: inconclusive; EPAC1 ag: 20.9%; EPAC1 antag: -7.0%

Results for CCc1nnc(NS(=O)(=O)c2ccc(NC(=S)NC(=O)/C=C/c3ccc([N+](=O)[O-])cc3)cc2)s1 ?
EPAC2 agonist: 0.2%; Rango dissoc inh: 23.8%; EPAC2 antag: -2.4%; Rango-impB inh: 0.2%; EPAC1 ag: -1.7%; EPAC1 antag: -0.7%

Screening results (PubChem)
